The record followed here is PubChem BioAssay.

The source made the active and inactive calls.

Assay [1] in a line: small molecules captured by biotinylated probe aFSTL3 – biochemical, small-molecule microarray, fluorescence 635/667, stem cell growth factor project, primary screen (AID 1064).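 Also: measures binding of the biotinylated anti-FSTL3 antibody to printed compounds.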 The following applies: higher = more signal.
Assay [2] is described as follows: binders from COS7 lysate, DM2A8 probe, primary screen, torsin A project, cell lysate, small-molecule microarray, fluorescence 635/667 (AID 1065). The following applies: higher = more signal, COS7 lysate expressing mutant human TOR1A.
Assay [3] is described as follows: small molecules captured by biotinylated probe aFGF2 – biochemical, small-molecule microarray, fluorescence 635/667, stem cell growth factor project, primary screen (AID 1067).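 Also: measures binding of biotinylated aFGF2 protein to printed compounds on slides; z-score merges feature fluorescence and signal-to-noise across triplicate slides.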 The following applies: higher = more signal.
Assay [4] can be described thus: small molecules captured by biotinylated probe aFGF10 – biochemical, small-molecule microarray, fluorescence 635/667, stem cell growth factor project, primary screen (AID 1071).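 Also: score merges 667 nm spot intensity and signal to noise from triplicate slides.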 The following applies: higher = more signal.
The target in assay [5] is Neurogenic locus notch homolog protein 2 (Homo sapiens) (UniProt Q04721). In words: small molecules binding Notch2 protein – biochemical, small-molecule microarray, 635 nm fluorescence, stem cell growth factors, primary screen (AID 1073). The following applies: higher = more signal.
Neurogenic locus notch homolog protein 2 (Homo sapiens), sequence (Q04721 whole entry, looked up, canonical isoform): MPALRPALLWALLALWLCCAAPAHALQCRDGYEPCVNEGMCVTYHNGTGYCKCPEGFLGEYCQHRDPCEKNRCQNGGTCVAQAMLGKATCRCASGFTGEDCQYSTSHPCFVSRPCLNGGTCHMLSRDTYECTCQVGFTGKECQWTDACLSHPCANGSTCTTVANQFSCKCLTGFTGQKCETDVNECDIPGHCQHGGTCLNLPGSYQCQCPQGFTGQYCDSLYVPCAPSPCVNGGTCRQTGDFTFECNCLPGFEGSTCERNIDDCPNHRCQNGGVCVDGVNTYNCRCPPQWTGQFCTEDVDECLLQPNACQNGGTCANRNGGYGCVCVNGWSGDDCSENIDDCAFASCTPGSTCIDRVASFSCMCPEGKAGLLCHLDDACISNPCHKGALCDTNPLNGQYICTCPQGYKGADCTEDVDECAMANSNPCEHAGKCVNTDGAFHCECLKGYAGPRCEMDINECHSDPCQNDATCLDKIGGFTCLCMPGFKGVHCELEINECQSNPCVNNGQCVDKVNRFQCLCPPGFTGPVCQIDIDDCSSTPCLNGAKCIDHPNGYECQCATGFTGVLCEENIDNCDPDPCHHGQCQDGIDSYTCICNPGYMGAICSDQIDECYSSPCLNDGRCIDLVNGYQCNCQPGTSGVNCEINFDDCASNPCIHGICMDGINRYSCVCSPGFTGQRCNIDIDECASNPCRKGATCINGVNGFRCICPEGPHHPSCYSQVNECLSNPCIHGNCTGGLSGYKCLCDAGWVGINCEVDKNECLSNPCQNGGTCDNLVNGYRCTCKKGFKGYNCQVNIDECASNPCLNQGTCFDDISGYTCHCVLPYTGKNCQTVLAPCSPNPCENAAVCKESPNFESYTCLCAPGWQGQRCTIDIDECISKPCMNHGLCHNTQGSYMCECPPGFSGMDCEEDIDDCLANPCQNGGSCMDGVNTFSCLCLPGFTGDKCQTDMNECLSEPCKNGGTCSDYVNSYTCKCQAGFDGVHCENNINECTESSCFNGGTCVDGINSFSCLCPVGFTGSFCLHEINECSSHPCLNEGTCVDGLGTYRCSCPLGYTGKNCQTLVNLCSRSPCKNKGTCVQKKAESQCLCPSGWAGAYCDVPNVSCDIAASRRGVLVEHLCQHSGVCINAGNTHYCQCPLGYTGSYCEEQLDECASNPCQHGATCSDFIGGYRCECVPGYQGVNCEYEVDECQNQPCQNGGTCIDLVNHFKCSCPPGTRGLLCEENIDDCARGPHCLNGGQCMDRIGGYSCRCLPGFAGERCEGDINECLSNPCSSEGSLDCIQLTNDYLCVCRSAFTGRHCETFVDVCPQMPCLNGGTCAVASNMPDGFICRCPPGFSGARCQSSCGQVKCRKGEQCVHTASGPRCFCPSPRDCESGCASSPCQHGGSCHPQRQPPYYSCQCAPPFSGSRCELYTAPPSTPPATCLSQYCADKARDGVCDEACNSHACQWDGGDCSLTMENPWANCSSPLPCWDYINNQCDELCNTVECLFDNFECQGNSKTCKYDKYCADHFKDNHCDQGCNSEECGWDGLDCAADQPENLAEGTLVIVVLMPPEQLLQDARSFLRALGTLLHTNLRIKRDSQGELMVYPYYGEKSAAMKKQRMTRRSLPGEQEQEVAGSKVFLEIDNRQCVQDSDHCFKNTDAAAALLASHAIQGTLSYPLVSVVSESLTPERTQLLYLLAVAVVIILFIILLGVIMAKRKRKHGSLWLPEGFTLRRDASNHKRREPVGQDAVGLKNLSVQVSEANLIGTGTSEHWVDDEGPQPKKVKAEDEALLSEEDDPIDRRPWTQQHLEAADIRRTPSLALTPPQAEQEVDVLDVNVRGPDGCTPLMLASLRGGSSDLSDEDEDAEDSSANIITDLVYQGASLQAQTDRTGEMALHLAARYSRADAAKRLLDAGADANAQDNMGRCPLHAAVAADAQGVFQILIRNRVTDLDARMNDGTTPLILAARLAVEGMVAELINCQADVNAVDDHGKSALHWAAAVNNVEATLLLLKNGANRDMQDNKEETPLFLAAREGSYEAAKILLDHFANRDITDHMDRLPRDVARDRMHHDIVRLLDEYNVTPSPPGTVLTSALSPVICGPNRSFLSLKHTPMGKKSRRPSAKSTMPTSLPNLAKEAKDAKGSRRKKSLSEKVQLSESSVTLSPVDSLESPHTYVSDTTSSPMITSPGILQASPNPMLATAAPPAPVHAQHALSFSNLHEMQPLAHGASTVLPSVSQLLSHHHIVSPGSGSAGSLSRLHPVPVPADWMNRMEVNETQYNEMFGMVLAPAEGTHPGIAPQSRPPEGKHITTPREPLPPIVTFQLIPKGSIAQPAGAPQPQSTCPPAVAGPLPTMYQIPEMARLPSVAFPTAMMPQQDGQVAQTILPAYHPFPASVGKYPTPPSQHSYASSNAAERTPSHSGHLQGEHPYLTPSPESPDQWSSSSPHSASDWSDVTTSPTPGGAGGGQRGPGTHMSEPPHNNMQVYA
Assay [6] concerns the target Pro-neuregulin-1, membrane-bound isoform (Homo sapiens) (UniProt Q02297). Kind of assay: small molecules binding neuregulin-1 protein – biochemical, small-molecule microarray, fluorescence 635/667, psychiatric disease protein project, primary screen (AID 1075).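 Also: score combines 667 nm spot fluorescence with signal to noise.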 The following applies: NRG1 binding, 635 nm fluorescence, higher = more signal.
Assay [7] has as its system Neuregulin-1 EGF-like domain. In words: small molecules binding NRG1 EGF domain – biochemical, small-molecule microarray, 635 nm fluorescence, primary screen (AID 1081).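 Also: binding of the protein to compounds printed on small-molecule microarray slides.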 The following applies: higher = more signal.
A short description of assay [8]: FRG1 expression reporter modulators in myotubes – cell-based, C2C12 myotubes, firefly/Renilla luciferase, luminescence, FRG1 inhibition for FSHD, primary screen (AID 1084). The following applies: FRG1 promoter luciferase, higher = more signal, called active from +8 up or from −8 down.
Assay [9] in a line: small molecules captured by biotinylated probe aFST – biochemical, small-molecule microarray, fluorescence 635/667, stem cell growth factor project, primary screen (AID 1086).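 Also: score merges 667 nm fluorescence with signal-to-noise of each printed compound spot.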 The following applies: higher = more signal.
The nature of assay [10]: binders of probe aHhip on microarray, primary screen, stem cell growth factor project, biochemical, small-molecule microarray, fluorescence 635/667 (AID 1087).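 Also: score merges spot fluorescence at 667nm with spot signal to noise ratio.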 The following applies: higher = more signal.
Assay [11] deals with PRMT1 (protein arginine N-methyltransferase 1). Kind of assay: small molecules binding arginine methyltransferase PRMT1 – biochemical, small-molecule microarray, 635 nm fluorescence, primary screen (AID 1088).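 Also: binding of Prmt1 protein to compounds spotted on small-molecule microarray slides.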 The following applies: higher = more signal.
Assay [12] in a line: growth effects on S. cerevisiae YJM789 – YJM789 clinical isolate, OD600, 24 h, basal, primary screen (AID 1089).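 Also: growth of clinical yeast isolate S. cerevisiae YJM 789 seeded 1000 cells per well; test concentration not given here.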 The following applies: higher = more signal, called active from +8 up or from −8 down.
Assay [13] in a line: S. pombe growth modifiers, basal conditions – strain 972, OD600, 24 h, no modulator, primary screen (AID 1090).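 Also: basal condition with compound alone and no growth modifier present; test concentration not given here.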 The following applies: S. pombe 972 growth, higher = more signal, called active from +8 up or from −8 down.
Assay [14] can be described thus: budding yeast growth modifiers under rapamycin – strain BY4716, OD600, 96 h, primary screen (AID 1091). Also: test concentration not given here. The following applies: S. cerevisiae BY4716 + rapamycin, higher = more signal, called active from +8 up or from −8 down.
For assay [15], the target named is Torsin-1A-interacting protein 2 (Homo sapiens) (UniProt Q8NFQ8). Kind of assay: small molecules binding lysate-expressed LULL1 – cell lysate, human LULL1 lysate, 635/667 nm fluorescence, primary screen (AID 1092).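 Also: score merges per-feature 667 nm fluorescence with signal-to-noise.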 The following applies: small-molecule microarray, hLULL1 lysate binding, 635 nm fluorescence; higher = more signal.
Torsin-1A-interacting protein 2 (Homo sapiens), sequence (Q8NFQ8 whole entry, looked up): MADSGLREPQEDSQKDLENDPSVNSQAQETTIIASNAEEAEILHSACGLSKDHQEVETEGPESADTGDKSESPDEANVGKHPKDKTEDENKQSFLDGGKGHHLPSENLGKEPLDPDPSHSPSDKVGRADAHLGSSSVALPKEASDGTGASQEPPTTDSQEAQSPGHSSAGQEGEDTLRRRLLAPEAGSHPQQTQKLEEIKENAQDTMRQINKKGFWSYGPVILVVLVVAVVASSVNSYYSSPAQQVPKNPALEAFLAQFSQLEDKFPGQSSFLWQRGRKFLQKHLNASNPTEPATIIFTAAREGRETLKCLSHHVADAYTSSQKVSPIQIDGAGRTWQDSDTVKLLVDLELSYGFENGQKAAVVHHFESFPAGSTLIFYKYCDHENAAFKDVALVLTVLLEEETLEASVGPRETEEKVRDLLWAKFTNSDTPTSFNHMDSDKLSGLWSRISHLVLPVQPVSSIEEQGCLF
Assay [16] can be described thus: optical density change of DRC41 E. coli – strain DRC41, OD650, 24 h, E. coli filamentation project, primary screen (AID 1093).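 Also: MC1000 strain lacking acrAB efflux and sulA so SOS filamentation is blocked; test concentration not given here.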 The following applies: E. coli DRC41 growth, higher = more signal, called active from +8 up or from −8 down.
Assay [17] is described as follows: probe aLefty2 binding to arrayed compounds – biochemical, biotinylated probe, 635/667 nm fluorescence, primary screen (AID 1094).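 Also: score merges spot fluorescence near 667 nm with spot signal-to-noise ratio.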 The following applies: small-molecule microarray, higher = more signal.
In assay [18] the test system is Noggin (protein binding on small-molecule microarray). In words: small molecules binding Noggin protein – biochemical, 635/667 nm fluorescence, primary screen (AID 1095).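 Also: score merges 667 nm feature fluorescence with signal to noise over triplicate slides.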 The following applies: 635 nm fluorescence, higher = more signal.
For assay [19], the target named is Neurogenic locus notch homolog protein 3 (Homo sapiens) (UniProt Q9UM47). Kind of assay: small molecules binding NOTCH3 protein – biochemical, 635/667 nm fluorescence, primary screen (AID 1096). The following applies: small-molecule microarray, 635 nm fluorescence, higher = more signal.
A short description of assay [20]: probe aEGFR binding to arrayed compounds – biochemical, biotinylated probe, 635/667 nm fluorescence, primary screen (AID 1097).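 Also: probe is a biotinylated anti-EGFR antibody binding compounds printed on slides; score combines fluorescence near 667 nm and signal to noise of each spot.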 The following applies: small-molecule microarray, higher = more signal.

Pro-neuregulin-1, membrane-bound isoform (Homo sapiens), sequence (Q02297 whole entry, looked up, the tested form may be a part, canonical isoform): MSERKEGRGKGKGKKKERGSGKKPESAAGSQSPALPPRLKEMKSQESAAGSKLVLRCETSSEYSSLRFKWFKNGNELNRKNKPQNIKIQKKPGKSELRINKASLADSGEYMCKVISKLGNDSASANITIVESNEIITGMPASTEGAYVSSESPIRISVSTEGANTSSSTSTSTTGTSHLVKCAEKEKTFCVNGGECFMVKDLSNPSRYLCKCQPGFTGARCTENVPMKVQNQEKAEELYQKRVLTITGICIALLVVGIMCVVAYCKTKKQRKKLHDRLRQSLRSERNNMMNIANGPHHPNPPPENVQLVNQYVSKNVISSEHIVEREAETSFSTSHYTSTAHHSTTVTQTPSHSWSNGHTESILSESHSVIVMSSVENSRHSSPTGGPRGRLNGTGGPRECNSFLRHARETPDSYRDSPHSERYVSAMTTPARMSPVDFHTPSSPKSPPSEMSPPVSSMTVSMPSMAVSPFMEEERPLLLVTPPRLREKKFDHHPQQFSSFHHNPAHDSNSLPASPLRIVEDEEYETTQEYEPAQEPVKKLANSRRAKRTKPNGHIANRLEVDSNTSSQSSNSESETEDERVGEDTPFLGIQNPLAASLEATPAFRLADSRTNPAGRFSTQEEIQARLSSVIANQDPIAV

For the compound `C=CCC(OC(C)=O)[C@@H]1[C@@H](N(Cc2cc3ccccc3o2)C(=O)Cc2ccc(OC)cc2)c2cc(OCCCO)ccc2N1C(=O)Cc1ccc2ccccc2c1` (stereo not given in full), the composite z-score was 0.0169 in assay [1]; -0.94 in assay [2]; -0.0348 in assay [3]; -0.377 in assay [4]; -0.368 in assay [5]; -0.359 in [6]. In addition, the composite z-score in [7] was 0.331; in assay [9], 0.0598; in [10] it was 0.0505; in [11] it was -0.328; in assay [15], 0.783; in [17] it was -0.115. The composite z-score in [18] is -0.507; in [19], -1.01; in assay [20] it was -0.145. Moreover, the z-score in [8] was -0.906 (inactive); in [12], 0.225 (inactive); in [13], 0.232 (inactive); in [14], 0.738 (inactive); in assay [16] it was -0.0576 (inactive).

Consider `CCN(CC)c1ccc(N2CC=CC34O[C@@H]5C=CCOC(=O)[C@@H]5[C@H]3C(=O)N(CCCO)[C@@H]4C2=O)cc1` (stereo not given in full), for which the composite z-score was 0.515 in assay [1]; 0.15 in assay [2]; -0.062 in [3]; -0.679 in [4]; -1.04 in assay [5]; 0.986 in assay [6]. In addition, the composite z-score in assay [7] was 0.391; in assay [9], -0.504; in assay [10], 0.0881; in assay [11], 0.586; in [15] it was 1.57; in assay [17], -0.139. Further, the composite z-score is -0.927 in assay [18], -0.453 in [19] and -0.188 in [20]. For the same compound, the z-score is 0.275 (inactive) in assay [8]; -0.6 (inactive) in assay [12]; -0.197 (inactive) in assay [13]; -0.298 (inactive) in assay [14]; 1.6 (inactive) in assay [16].

Turning to `COCCOC(=O)N1C(=O)[C@@]2(c3ccccc31)[C@H](C(=O)N1CCCCCCC1)[C@H]1C(=O)O[C@H](c3ccccc3)[C@H](c3ccccc3)N1[C@@H]2c1ccc(O)cc1`, the composite z-score in assay [1] is 3.89; in assay [2] it was 1.42; in [3] it was 0.904; in [4], 0.559; in assay [5], 1.08; in assay [6], 1.59. Further, the composite z-score was determined as 1.15 in assay [7]; 3.43 in assay [9]; 3.37 in assay [10]; 1.53 in [11]; 4.37 in assay [15]; 1.75 in [17]. Further, the composite z-score in [18] is 1.11; in assay [19], 1.09; in assay [20] it was 1.15. In addition, the z-score in assay [8] was -1.43 (inactive); in assay [12], -1.37 (inactive); in assay [13], -0.268 (inactive); in assay [14] it was 1.63 (inactive); in [16], 1.39 (inactive).

`[N-]=[N+]=Nc1ccccc1[C@@H]1OC(c2ccc(OCCCO)cc2)=N[C@]1(Cc1ccccc1)C(N)=O`: the composite z-score in assay [1] is 0.379; in [2], -0.334; in assay [3] it was -0.0543; in [4] it was 0.505; in [5] it was 0.824; in assay [6] it was 1.17. For the same compound, the composite z-score in [7] was 0.884; in assay [9] it was 0.277; in assay [10], -0.0994; in assay [11], -0.0138; in [15], 2.04; in [17], 0.0529. Further, the composite z-score in assay [18] was -0.231; in assay [19], 0.383; in [20], 0.224. In addition, the z-score in [8] is 0.377 (inactive); in assay [12] it was 0.622 (inactive); in assay [13], -1.21 (inactive); in [14], -0.026 (inactive); in assay [16], 1.74 (inactive).

Regarding `COCCOC(=O)N1C(=O)[C@@]2(c3cc(C#Cc4ccc(OC)cc4)ccc31)[C@H](c1ccc(OCCO)cc1)N1[C@H](c3ccccc3)[C@H](c3ccccc3)OC(=O)[C@H]1[C@@H]2C(=O)N1CCCCCCC1`, the composite z-score in [1] was 2.51; in [2], 0.351; in assay [3], 0.684; in assay [4], 0.315; in assay [5], 0.753; in assay [6] it was 1.52. In addition, the composite z-score in [7] came out at 1.01; in [9] it was 2.75; in assay [10], 2.59; in assay [11], 1.49; in assay [15], 3.3; in assay [17], 1.45. Besides, the composite z-score is 2.09 in [18], 0.955 in [19] and 0.882 in assay [20]. In addition, the z-score in assay [8] was -0.531 (inactive); in assay [12] it was -1.32 (inactive); in assay [13], -0.0066 (inactive); in [14] it was 3.2 (inactive); in assay [16] it was 0.106 (inactive).
